The list is not random: actives were taken first. Their share in the collection is about 4.2%.
hcDAF12 agonist – H. contortus DAF-12 activation, primary screen | activation, % at 6.8 µM | HEK293 hcDAF-12 lit1-tk-luc reporter, luminescence; 0% DMSO, 100% Δ7-dafachronic acid | actives 1.4% (n = 370,000);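 active means activation above the mean of all tested compounds plus 3 SD, cut at about 5.5% in these data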;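 further: 100% = response to 3 µM Δ7-dafachronic acid high control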
ssDAF12 agonist – activates DAF-12 receptor from parasite S. stercoralis; HEK293 ssDAF-12/GRIP1 lit1-tk-luc reporter, luminescence; % of 3 µM dafachronic acid response; activation, % at 6.8 µM; actives 1% (n = 370,000); AID 652126;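 active means activation above the mean over all tested compounds plus 3 SD, cut at about 0.9% in these data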;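 further: 0% = DMSO-only wells and 100% = 3 µM delta7-dafachronic acid wells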
DAX1 StAR inh – blocks DAX1 repression of SF-1 activated StAR promoter; HEK293T StAR-luciferase reporter, SF-1/DAX-1 repression relief; inhibition, % at 6.8 µM; actives 1.1% (n = 370,000); AID 652010;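 active means inhibition above the mean over all tested compounds plus 3 SD, cut at about 3.6% in these data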;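 further: 0% = DAX-1 cells with DMSO and 100% = cells lacking DAX-1 with DMSO; higher inhibition means more luminescence from relief of DAX-1 repression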
SMARCA2 act – increases SMARCA2 function in MMTV reporter cells. MG213 cells, MMTV-luciferase reporter, dexamethasone, overnight. activation, % at 9.1 µM. actives 1% (n = 370,000). AID 652017; in the data active means activation above about 7.8%;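 further: 0% = vehicle wells and 100% = reference activator wells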
hgDAF12 agonist – agonists of H. glycines DAF-12 nuclear receptor | AID 687014 | activation, % at 6.8 µM | actives 1.8% (n = 370,000) | HEK293 GAL4-hgDAF12 UAS-luciferase reporter, agonist luminescence; normalized to butyrate control;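 active means activation above a cutoff set at the mean of all screened compounds plus 3 SD, cut at about 10% in these data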;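 further: 0% = DMSO wells and 100% = sodium butyrate wells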
DAX1 inh confirm – NR0B1 (human) inhibition, confirmation | shares compounds with DAX1 StAR inh | HEK293T StAR-promoter luciferase reporter, SF-1/DAX-1 repression | inhibition, % at 6.8 µM | actives 87% (n = 2,400) | AID 652134;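 active means inhibition above the average of every tested compound plus 3 SD, cut at about 3.8% in these data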;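 further: 0% = DAX-1 cells with DMSO and 100% = no DAX-1 control cells with DMSO; active compounds raise luminescence by relieving repression of the StAR reporter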
Target sequence (P51843 whole entry, looked up): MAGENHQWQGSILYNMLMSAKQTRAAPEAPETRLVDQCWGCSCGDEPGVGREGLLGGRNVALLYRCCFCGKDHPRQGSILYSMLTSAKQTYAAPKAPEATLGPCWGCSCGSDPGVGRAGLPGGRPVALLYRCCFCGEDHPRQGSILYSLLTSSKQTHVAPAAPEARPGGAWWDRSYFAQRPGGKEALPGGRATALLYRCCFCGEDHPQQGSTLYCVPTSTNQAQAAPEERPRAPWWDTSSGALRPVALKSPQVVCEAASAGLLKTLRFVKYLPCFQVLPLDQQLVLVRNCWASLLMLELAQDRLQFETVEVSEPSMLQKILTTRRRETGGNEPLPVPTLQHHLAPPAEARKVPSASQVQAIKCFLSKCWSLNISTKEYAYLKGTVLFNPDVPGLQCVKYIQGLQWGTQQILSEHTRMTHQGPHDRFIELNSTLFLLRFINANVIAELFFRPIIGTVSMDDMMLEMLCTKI
SF1 mutant ctr – counter-screen for DAX1 inhibitors: nonselective inhibitors with SF-1 AF2 mutant; shares compounds with DAX1 StAR inh; HEK293 StAR-luciferase, luminescence; inhibition, % at 6.8 µM; actives 78% (n = 2,400); AID 652136;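 active means inhibition above the mean of all tested compounds plus 3 SD, cut at about 3% in these data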;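 further: 0% = DAX-1 transfected cells with DMSO and 100% = cells without DAX-1 with DMSO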
Starred values were filed as active, the others as inactive; nt = not tested or not shown.

SMILES	hcDAF12 agonist	ssDAF12 agonist	DAX1 StAR inh	SMARCA2 act	hgDAF12 agonist	DAX1 inh confirm	SF1 mutant ctr
Cc1cccc(NC(=O)CCc2c(C)nn(-c3ccc(N4CCOCC4)nn3)c2C)c1	1	-1	0	1	3	nt	nt
CCOC(=O)[C@]12CCCC=C1N(Cc1ccco1)C(=O)[C@H](CC(=O)NCc1ccccc1)C2	1	-1	4.7*	-2	3	1	3
c1ccc(CN2CCCC3CC2c2ccccc23)cc1 (stereo unspecified)	2	0	-1	-4	-1	nt	nt
COc1ccc(-n2nnnc2C(c2cc3ccccc3o2)N2CCN(C/C=C/c3ccccc3)CC2)cc1 (stereo unspecified)	1	-1	0	2	1	nt	nt
O=C(Nc1nnc(SCc2ccccc2F)s1)C1=COCCO1	3	0	5.8*	4	4	6.4*	2
COc1ccc(Nc2nc(-c3cccs3)cs2)cc1	16*	3.8*	7.1*	2	18*	19*	11*
Cc1cc(C)cc(NC(=O)C(=O)NCCCN2CCCC2=O)c1	5.8*	0	7.1*	4	6	5.1*	5.3*
O=C(N/N=C/c1cccc(C(F)(F)F)c1)c1ccccc1O	3	-1	2	5	5	nt	nt
Clc1ccc([C@H]2OC[C@@]3(CNCC4CC4)CS[C@H](c4ccc(Cl)cc4)N23)cc1	-1	-1	1	-4	0	nt	nt
NC(=O)N/N=C/c1sc(=O)n(-c2ccccc2)c1Cl	2	0	-1	-1	0	nt	nt
CC(=O)c1ccc(OCc2cc(C(=O)NC(C)c3cnn(C)c3)no2)cc1 (stereo unspecified)	1	0	3	3	7	nt	nt
Cc1ccccc1OCCN1C(=O)c2ccccc2C1=O	2	-1	1	1	7	nt	nt
N#C/C(=C\c1ccc(N2CCOCC2)o1)c1ccccc1	-1	-2	0	6	-2	nt	nt
Nc1nc(N)c(N=Nc2ccccc2)c(=O)[nH]1	1	-2	5.7*	-3	5	5.5*	3.2*
COC(=O)c1ccc(N/N=C/c2cc([N+](=O)[O-])cc(OC)c2O)cc1	1	-1	1	-1	0	nt	nt
O=C(CNS(=O)(=O)c1ccccc1Br)OCC(=O)N1CCc2ccccc21	0	-1	1	-5	0	nt	nt
Cc1ccnc(Nc2ccc(CCO)cc2)n1	4	0	4.8*	7	11*	9.5*	5.6*
CCOc1ccc(-c2cc(C(=O)Nc3ccc(F)cc3)[nH]n2)c(C)c1	3	0	7.4*	6	12*	10*	6.7*
N#Cc1c(NC(=O)c2ccco2)sc2c1CCC2	3	-1	9.4*	3	11*	9.1*	3.7*
CC(=NNc1ccc2ccccc2n1)c1ccccc1O	5	1	5.9*	4	9	0	-4
O=[N+]([O-])c1ccc(C=NN2CCCCCC2)cc1	4	0	6.7*	-2	10	6.9*	5.7*
COC(=O)C1=C(C)N(Cc2cccc(C(F)(F)F)c2)C(=NCc2ccc(OC)cc2)NC1c1ccc(Cl)cc1 (stereo unspecified)	-1	-1	0	-6	-1	nt	nt
CCC(=O)Nc1sc(C(=O)Nc2ccccc2F)c(C)c1C(=O)OC	4	0	5.9*	2	13*	13*	6.3*
Cc1cnc(NC(=O)c2ccc3ncsc3c2)s1	5	0	13*	4	13*	15*	6.7*
O=C(COC(=O)c1ccccc1-n1cnnn1)c1ccc(F)cc1	4	0	7.7*	5	7	7.5*	5.6*
SMILES	hcDAF12 agonist	ssDAF12 agonist	DAX1 StAR inh	SMARCA2 act	hgDAF12 agonist	DAX1 inh confirm	SF1 mutant ctr
CCOC(=O)[C@]12CCC=C1N(Cc1ccccc1)C(=O)[C@H](CC(=O)N1CCSCC1)C2	2	-1	0	-4	-1	nt	nt
CC(=O)c1ccc(NC(=S)N2CCCC2)cc1	1	0	5.1*	0	0	3	2
CC(=O)c1cccc(NC(=O)c2ccc3c(c2)CCCC3)c1	2	-1	8.2*	5	13*	8.8*	5.4*
Cc1ccc(S(=O)(=O)N2CCC(C(=O)NCc3cccs3)CC2)cc1	0	-1	-1	-1	0	nt	nt
COc1cccc(NC(=O)Nc2nc3ncccn3c2-c2ccc(C(F)(F)F)cc2)c1	-2	0	-1	-1	0	nt	nt
CCCCCCCCN1C(=O)[C@@H](CC(=O)NCCCCc2ccccc2)C[C@@]2(C(=O)OC)C1=C[C@H](C(C)(C)C)O[C@@H]2C	-2	-1	0	0	1	nt	nt
COc1ccccc1Nc1nnc(SCC2CCCCO2)s1 (stereo unspecified)	6.0*	0	5.7*	-1	11*	4.5*	1
O=C(Nc1cccc(NC(=O)c2ccc(Cl)cc2)n1)c1ccc(Cl)cc1	0	-1	0	-1	1	nt	nt
CN(C)C(=O)c1ccc(SC(=S)NCc2ccccc2)cc1	0	-1	-1	1	0	nt	nt
COC(=O)C1CCN(C(=O)c2ccc3nc(-c4cccc(OC)c4)oc3c2)CC1	2	0	4.8*	3	5	8.3*	5.0*
CCOc1ccc(NC(=O)NC2CCCCCCC2)cc1	5	0	9.8*	1	12*	9.0*	4.0*
O=C1c2ccccc2C(=O)N1CCOc1ccccc1Cl	2	0	8.0*	2	10	3.8*	4.3*
O=C(NCC(c1ccccc1)c1ccccc1)[C@H](Cc1c[nH]c2ccccc12)NC1(C(=O)NC2CCCCC2)CCCCCC1	0	-2	nt	nt	-1	nt	nt
O=C(Nc1cccc([N+](=O)[O-])c1)NC1CCCCCCC1	4	-1	5.5*	-1	5	4.6*	4.3*
C/C(=N\NC(=O)c1ccn(C)n1)c1ccc(NC(=O)C2CCCC2)cc1	1	0	1	4	6	nt	nt
Nc1ccccc1SC1CC(=O)N(c2ccc3c(c2)OCCO3)C1=O (stereo unspecified)	4	-1	1	3	4	nt	nt
O=C(NOCc1ccccc1)c1ccc(Cl)cc1	2	1	8.6*	0	6	11*	6.2*
Cc1cnc(C(=O)Nc2nnc(C)s2)cn1	-1	-1	0	0	1	nt	nt

Bioassay records as filed in PubChem BioAssay.
